# Experiments:
# [1] = target: Tumor necrosis factor receptor superfamily member 10B (Homo sapiens) (UniProt O14763); assay: viability loss of caspase-8 NB7 cells with TRAIL – with/without TRAIL, luminescence panel, confirmation (AID 651596); settings: NB7 neuroblastoma + caspase-8, TRAIL sensitization, NB7 Caspase-8, with TRAIL, mean of runs, at 10 µM, stronger effect = higher value
# [2] = as above; settings: NB7 neuroblastoma + caspase-8, without TRAIL, NB7 Caspase-8, without TRAIL, mean of runs, at 10 µM
# Chain of Tumor necrosis factor receptor superfamily member 10B (Homo sapiens) (O14763 whole entry, looked up): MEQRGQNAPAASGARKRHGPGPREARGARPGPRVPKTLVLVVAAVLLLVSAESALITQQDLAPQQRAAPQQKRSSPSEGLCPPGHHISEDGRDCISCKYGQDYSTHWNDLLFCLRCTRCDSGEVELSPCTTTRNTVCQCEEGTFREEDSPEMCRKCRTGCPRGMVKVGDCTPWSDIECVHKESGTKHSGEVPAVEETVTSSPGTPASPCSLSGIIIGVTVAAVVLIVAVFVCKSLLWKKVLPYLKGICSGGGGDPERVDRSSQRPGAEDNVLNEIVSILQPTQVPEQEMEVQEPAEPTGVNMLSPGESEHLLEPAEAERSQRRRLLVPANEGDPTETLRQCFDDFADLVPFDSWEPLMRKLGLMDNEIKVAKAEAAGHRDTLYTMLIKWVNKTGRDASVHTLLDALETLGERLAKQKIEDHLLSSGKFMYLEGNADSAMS
Compound,activity [1] [%],activity [2] [%]
COc1ccc(Oc2c(Cl)cnn(-c3ccc(Cl)c(Cl)c3)c2=O)cc1,98.5,99.1
COc1cccc(NC(=O)n2ncc3c(C)cccc32)c1,67.7,64.3
COc1ccc(C(=O)NNC(=S)NC(=O)/C=C/c2cccs2)cc1,36.2,42.2
Cc1nc2c(-c3ccc(F)cc3)cnn2c(N)c1-c1ccc(F)cc1,66.2,57
Cc1cc(N/N=C\c2ccccc2)nc(-c2ccccc2O)n1,41.2,24.4
CN1/C(=C/C(=O)c2cccs2)Sc2ccccc21,60,47
CCOC(=O)CNC(=O)CSc1nnc(NC(=O)c2ccc(C)cc2)s1,94.5,92.5
NC(=O)c1ccccc1N/C=C/C(=O)c1ccc(F)cc1,78.8,73
CC(C)c1ccc(-n2c(-c3ccccc3)c[n+]3c2CCc2ccccc2-3)cc1,77,75.5
COc1ccc(C2=NN(C(=O)COC(=O)c3ccc(S(C)(=O)=O)c([N+](=O)[O-])c3)C(c3ccco3)C2)cc1 (centres undefined),92.5,98.5
O=C(Nc1ccc(N2CCOCC2)cc1)c1cnccn1,84.4,82.8
Cc1ccc(C(=O)/C=C/Nc2ccccn2)cc1,86.9,79.8
CCOC(=O)/C(=C/c1ccc(OC(F)F)cc1)C1=Nn2c(nnc2-c2ccc(Cl)cc2)SC1,98.8,97.1
Cc1cccc(-c2noc(-c3ccc4c(c3)OCO4)n2)c1,64.6,60.1
O=C(Nc1nc2c(s1)CCCC2)c1cccs1,71.3,82.1
CN1CCN(c2nc(-c3ccc(C(C)(C)C)cc3)nc3ccccc23)CC1,67.9,69.6
Nc1nc(=S)c2ncn([C@@H]3O[C@H](CO)[C@@H](O)[C@H]3O)c2[nH]1,70.6,73.5
O=C(Nc1cccc(O)c1)c1noc2c1CCCCC2,66.2,61
COc1ccc(C(=O)Nc2ccccc2C(=O)N/N=C/c2cccc3ccccc23)cc1,98.8,95.8
Oc1ccccc1C=Nc1ccccc1-c1nc2ccccc2[nH]1,7.4,1.85
O=C(CC1SC(=O)N(Cc2cccc3ccccc23)C1=O)Nc1nccs1 (centres undefined),33,74.3
CC1=C(C(=O)Nc2ccccc2)C(c2ccc(C)cc2)N=C(Nc2nc3ccccc3o2)N1 (centres undefined),41,76
CCN(CC)S(=O)(=O)c1cccc(NC(=O)Nc2cccc(C(F)(F)F)c2)c1,78.2,53
CCN(CC)c1ccc(/C=N/NC(=O)c2ccccn2)cc1,57.3,45.4
Cc1ccccc1Nc1nc(N)c2ccccc2n1,63.9,59.8
Cc1ccccc1C(=O)O/N=C(\N)c1ccncc1,61.6,76.3

Compound,activity [1] [%],activity [2] [%]
Cc1ccc(-c2nnc(-c3cccc4ccccc34)o2)cc1,58.2,44
S=C(Nc1ccc(Cl)cc1)c1nc2ccccc2[nH]1,60.6,65.9
Oc1ccc(-c2nc3ccccc3s2)cc1,47.5,47.9
Cc1onc(-c2c(F)cccc2Cl)c1C(=O)Nc1nc2ccccc2[nH]1,31.9,30.2
O=C(Nc1ccc(Cl)cn1)c1ccc2c(Cl)c3c(nc2c1)CCC3,56.8,56.3
Cc1cc(C)cc(C(=O)Nc2nc3ccccc3[nH]2)c1,78.7,72.5
Cc1cc(Cl)n2c(nc3cc(F)c(F)cc32)c1C#N,91.7,99.3
COc1ccc(/C=C\c2nc(=O)c3ccccc3o2)cc1,72,69.6
CCc1ccc2nc(N(CCCN(C)C)C(=O)c3ccc(S(=O)(=O)N4CCc5ccccc5C4)cc3)sc2c1,68.4,64
Cc1cc(/C(N)=N/OC(=O)c2ccccc2Cl)no1,63.5,68.1
Cc1nc(NC(=O)c2cc3ccccc3o2)sc1C,80.8,79.8
CS(=O)c1nc(-c2ccc(Br)cc2)cc(-c2ccccc2)c1C#N (centres undefined),95.7,97.8
CCOc1cccc2cc(-c3nnc(NCc4ccco4)s3)c(=O)oc12,-11.9,-7.67
Cc1ccnc(NC(=O)CCC2CCCCC2)c1,60.2,46.5
O=C1C(=Cc2ccccc2Cl)CCc2ccccc21,62.3,51.9
CS(=O)(=O)c1ccc2nc(NC(=O)c3cccc([N+](=O)[O-])c3)sc2c1,69.4,71.3
CN1CCN(c2ccc3sc(-n4ccc5ccccc54)nc3c2)CC1,76.2,64.5
N/C(=N\OC(=O)c1ccc(Cl)cc1)c1ccc(Cl)cc1,92.4,76.8
Cc1ccc(/C=C(\C#N)c2nc3ccccc3[nH]2)s1,69.8,72
CCCCCCCCCCCC1N=C(N)NC(CCCO)=C1C(=O)OC (centres undefined),16.3,18.3
CCc1ccc(C2=NNC(=Nc3cccc(S(=O)(=O)N(C)C)c3)SC2)cc1,76.8,75
COc1cccc(/C=C2\Oc3ccc(O)cc3C2=O)c1O,66.8,56.4
O=C(/C=C/Nc1ccccc1)c1ccccc1,63.1,44.8
Cc1ccc(-c2nc3cc(N)ccc3o2)cc1,69.2,60
CCOc1ccc(/C=C2\CCc3ccccc3C2=O)cc1,83.2,79.2
CS(=O)(=O)c1ccc2nc(NC(=O)c3ccco3)sc2c1,61,57.8

Compound,activity [1] [%],activity [2] [%]
O=C(NC(=S)Nc1ccc(Br)cn1)c1cccs1,71.7,73.2
Nc1c(N(CCC2=CCCCC2)C(=O)COc2ccc(F)cc2)c(=O)[nH]c(=O)n1Cc1ccccc1,27.3,23
COc1cc2nc(CN(C)Cc3ccc(C(C)(C)C)cc3)[nH]c(=O)c2cc1OC,70.5,68
COc1cc2ccccc2cc1C(=O)Nc1sc2c(c1C(N)=O)CCN(C(C)C)C2,79.4,98.2
COc1ccc(OC)c(Nc2nc(N)nc(CCl)n2)c1,99,97.5
O=C(CSc1ncnc2nc[nH]c12)c1ccc(Cl)cc1,57.6,66
Cc1ccc(OCCSCc2nnc(NC(=O)Nc3cccc(Cl)c3)s2)cc1,36.6,43.7
O=C(c1cc(-c2ccc3c(c2)OCO3)on1)N1CCCCC1,53.4,48.9
Cc1ccc(CSc2nc3ccncc3[nH]2)cc1,98.5,99.2
CSc1nc2ccc(NC(=O)c3ccccn3)cc2s1,83.2,80
Fc1ccc(/C=N/Nc2nc(-c3cccnc3)nc3ccccc23)cc1,50.8,19.2
COc1ccccc1N1CCN(Cc2ccc(O)c3ncccc23)CC1,30.2,76
N#Cc1cccnc1N1CCN(C(=O)c2cccc3c2C(=O)c2ccc(Cl)cc2S3(=O)=O)CC1,98.4,97.4
Cc1ccnc(NC(=O)c2ccc(Br)s2)c1,52.3,53
CCOc1cc(/C=C\[N+](=O)[O-])ccc1OCC(=O)Nc1ccccc1C,88.8,91.9
COC(=O)c1ccc(CCc2cc(O)c(Br)cc2O)cc1,15,19.7
Cc1ccc2nc(NC(=O)c3cccs3)sc2c1,72.1,71.2
NC(c1csc(NC(=O)Nc2cccc(C(F)(F)F)c2)n1)C1CCCCC1 (centres undefined),56.4,94.9
COc1ccccc1-c1cc2nc(-c3ccccc3)cc(N3CCN(C(=O)c4ccco4)CC3)n2n1,81.9,66
CCOC(=O)c1c(C)oc2c(F)c(F)c(F)c(F)c2c1=O,99.2,99.2
Fc1cccc2sc(Nc3nnc(-c4ccccc4)o3)nc12,71,73
Oc1cccc(-c2nnc(-c3cccc(O)c3)nn2)c1,89,84.2
C/C(=N\NC(=O)c1ccc2ccccc2c1)c1cccs1,60.5,67.2
CC1=NN(c2nc(N)nc(/C(C#N)=C/c3ccc([N+](=O)[O-])o3)n2)C(C)(C)C1,58.1,98.6
C#CCSc1nnc(-c2ccc(OC)cc2)o1,97.1,89.3

# Reference: PubChem BioAssay
